Screening data as filed in PubChem.
NS1 inh – inhibitors of influenza NS1 protein function; Potency, µM (highest dose often 46.1 µM), for the others: top-dose activity, positive = more growth; hit rate 0.4% among 270,000; AID 2326; note: potency is the fitted concentration of half-maximal effect; actives are rising curves; nearly all actives have a fitted effect of over 50% in size
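S. cerevisiae expressing influenza A NS1, grown in glucose, washed, then diluted 1:100 into pH 6.0 -URA galactose medium with 23 nl compound. Growth recovery read as OD600; NS1-free strain serves as control.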
TbPYK inhibitor – blocks Trypanosoma brucei pyruvate kinase; Q57TT1; TbPYK enzyme, Kinase-Glo Plus ATP luminescence, 45 min; Potency, µM (top dose mostly 76.8 µM), for inactives: top-dose activity, negative = inhibition, most hits filed as inhibitors; hit rate 0.12% among 410,000; AID 624173; active = well fitted curve in the direction sought with a large enough effect; inconclusive = small, poorly fitted or top-dose-only effect, or another doubt; inactive = no such curve, though single readings can be large; an effect the other way counts as inactive or inconclusive; note: potency is the fitted concentration of half-maximal effect; % is set by controls: 0 for no effect and ±100 for the full control effect; nearly all actives have a fitted effect of over 50% in size
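Activity of T. brucei pyruvate kinase was followed by Kinase-Glo Plus luminescence after the enzyme reacted 45 min at room temperature with 130 uM ADP (final) and substrate. Test compounds were added before ADP at multiple concentrations.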
Shiga toxin inh – blocks Shiga toxin action in Vero cells | Vero cells, Shiga toxin protein synthesis inhibition reporter | inhibition, % at 38.7 µM | hit rate 9.2% among 290,000; in the data active = inhibition mostly above about 28%, no sharp cut-off; inactive = mostly below about 43%; note: 0% is about no effect
LmPK inh – LmPK (Leishmania mexicana) enzyme inhibition; hit rate 0.37% among 290,000; purified LmPK, Kinase-Glo ATP luminescence, 1 h; Potency, µM (highest dose often 57.5 µM), for the others: at the highest dose activity change, negative = inhibition, actives largely listed as inhibitors; Q27686; active = well fitted curve in the direction sought with a large enough effect; inconclusive = small, poorly fitted or top-dose-only effect, or another doubt; inactive = no such curve, though single readings can be large; an effect the other way counts as inactive or inconclusive; note: potency is the fitted concentration of half-maximal effect; % is set by controls: 0 for no effect and ±100 for the full control effect
Target sequence (Q27686 whole entry, looked up): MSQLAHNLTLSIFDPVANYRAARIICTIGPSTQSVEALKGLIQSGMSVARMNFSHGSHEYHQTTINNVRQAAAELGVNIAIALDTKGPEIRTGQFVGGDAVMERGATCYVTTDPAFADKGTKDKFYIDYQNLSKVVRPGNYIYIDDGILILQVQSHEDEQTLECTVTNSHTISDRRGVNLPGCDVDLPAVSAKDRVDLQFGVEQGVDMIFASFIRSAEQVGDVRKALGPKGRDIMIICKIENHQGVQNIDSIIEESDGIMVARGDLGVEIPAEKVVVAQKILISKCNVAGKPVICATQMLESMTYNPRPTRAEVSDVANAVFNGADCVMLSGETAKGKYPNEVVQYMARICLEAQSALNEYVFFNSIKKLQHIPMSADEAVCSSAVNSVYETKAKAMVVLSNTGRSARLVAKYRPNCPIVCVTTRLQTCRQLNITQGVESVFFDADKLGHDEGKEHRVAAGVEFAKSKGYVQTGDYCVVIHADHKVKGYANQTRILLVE
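ATP generated from ADP (0.1 mM) and PEP (0.5 mM) by 0.1 nM LmPK over 1 h at room temperature (pH 7.2 imidazole buffer) was detected by coupled luciferase luminescence. Values were normalized to uninhibited and no-enzyme wells.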
CHX counter – affects cycloheximide protein synthesis inhibition readout, counter-screen | max response, % | hit rate 12% among 300,000 | cell reporter, cycloheximide protein synthesis inhibition counterscreen | AID 2314; in the data active = max response mostly above about 13%, no sharp cut-off; inactive = mostly below about 14%; note: read at 38.3 µM for the half of the compounds with a filed dose; 0% is about no effect
SARS PLP yeast – inhibitors of SARS-CoV papain-like protease in yeast. S. cerevisiae expressing SARS-CoV PLpro, growth rescue. hit rate 0.19% among 330,000. Potency, µM (titrated, usually from 32.9 µM), for inactives: top-dose activity, positive = growth rescue, usual class: activators. AID 485353; note: potency is the fitted concentration of half-maximal effect; 0% is about no effect; nearly all actives have a fitted effect of over 55% in size
Numbers without * were called inactive; ? = inconclusive; / = no result shown; + = active, no number; [ ] = dose if it differs, or a comment. Many of the other results were omitted from the sample, so hits are more common in it than they were. Unless noted, calls come from the whole dose curve.

SMILES	NS1 inh	TbPYK inhibitor	Shiga toxin inh	LmPK inh	CHX counter	SARS PLP yeast
O=C(Cc1ccccc1)Nc1ccc(C(=O)Nc2ccc(O)cc2)cc1	0%	-5%	-8	1%	-4	-3%
O=C(Nc1ccc(Cl)c(Cl)c1)N1CCC(N2CCCCC2)CC1	2%	1%	-16	0%	-5	6%
CCCc1cc(=O)[nH]c(Nc2cc(Cl)ccc2OC)n1	/	12%	/	/	/	/
CCCCCC1(C)NC(=S)N(c2ccccc2)N1 (centres undefined)	/	-7%	39	18%	20*	-2%
CC1CCN(C(=O)CSc2nc3c(c(=O)n2C)SCC3)CC1	11%	-9%	13	-6%	18*	-4%
CN(C)c1ccc(N=C/C=C2/N(C)c3ccccc3C2(C)C)cc1	-16%	-9%	78*	-6%	62*	-12%
O=C(c1cnn(-c2nc3ccccc3s2)c1)c1ccccc1O	-2%	0%	47*	-7%	30*	5%
Cc1ccccc1OCCn1c(=O)sc2ccccc21	-2%	4%	24	4%	12	-12%
COc1c(Cl)cc(C(=O)Nc2cccc(-c3nc4ccccc4[nH]3)c2)cc1Cl	/	-2%	/	/	/	/
O=C(c1ccc2c(c1)OCO2)C1CCCN(C(=O)c2cnn(Cc3ccccc3)c2)C1 (centres undefined)	-4%	-1%	38*	0%	21*	-2%
CCCCn1c(-c2c(Cl)c(C)nn2C)n[nH]c1=S	/	10µM*	-4	-26%	-3	10%
Cc1cccc(Nc2nc(C)nc3c2oc2ccccc23)c1	-7%	4%	42	1%	19*	-12%
CCOc1ccc(NC(=O)c2c(NCc3cccs3)sc3c2CCC(C)C3)cc1 (centres undefined)	/	-10%	/	/	/	/
O=S(=O)(NC1CCC(NS(=O)(=O)c2c(F)cccc2F)CC1)c1ccc2c(c1)OCCO2 (centres undefined)	/	1%	8	/	12	0%
COC(=O)C(O)(NC(=O)OCc1ccccc1)C(F)(F)F (centres undefined)	-3%	7%	-4	3%	1	-2%
Cc1cccc(NC(=S)N/N=C/c2ccc(Cl)c([N+](=O)[O-])c2)c1	8%	-13%	-11	0%	-1	-3%
CCOC(=O)CSc1nc2ccc(NC(=O)COc3ccc(F)cc3)cc2s1	/	1%	/	/	/	/
COc1ccc(NC(=O)C2Cc3c(-c4ccccc4Oc4ccccc4)ccnc3O2)cc1 (centres undefined)	/	-9%	/	/	/	/
COc1ccccc1-c1cc(C(=O)Nc2cccnc2Cl)no1	-2%	4%	-10	1%	-7	2%
COc1ccc(NC(=O)/C=C/c2ccc(Br)o2)cn1	/	-30%	86*	0%	20*	0%
COc1ccccc1Cn1ccn(Cc2c(F)cccc2Cl)c(=O)c1=O	/	3%	/	/	/	/
Cc1ccc(-c2csc(Nc3ccccc3)[n+]2CCc2ccccc2)cc1	/	1%	70*	-1%	23*	-4%
CC(C)(C)c1ccc(C(=O)Nc2ccc(CN3CCS(=O)(=O)CC3)cc2)cc1	-1%	2%	36	4%	17*	0%
CCn1cc(Br)c(-c2nc3ccccc3c(=O)n2N)n1	-20%	-4%	75*	1%	27*	/
COc1cc(NC(=O)c2cc(-c3ccccc3Cl)on2)cc(OC)c1OC	5%	2%	-5	3%	1	-3%
SMILES	NS1 inh	TbPYK inhibitor	Shiga toxin inh	LmPK inh	CHX counter	SARS PLP yeast
CC(=O)C(C(C)=O)c1c(Cl)c(O)c(O)c2c(C(=O)c3ccccc3)coc12	-80%	?	3	11µM*	11	-7%
O=C(N/N=C\c1ccccn1)c1ccccc1O	/	1%	120*	-7%	33*	-6%
CCOc1ccc(CCNC(=O)Cn2nc(C)n3cccc3c2=O)cc1OCC	0%	-8%	-4	-12%	1	-3%
CC(=O)N1CCN(Cc2nc(-c3cccc(Cl)c3)no2)CC1	-1%	3%	43*	9%	18*	1%
O=C(Nc1ccc(N2CCN(C(=O)c3ccco3)CC2)cc1)c1ccccc1F	-4%	0%	24	0%	22*	1%
CCOc1ccc(S(=O)(=O)N2CCOCC2)cc1NC(=O)CSCc1c(C)noc1C	/	7%	/	/	/	0%
Cc1ccc(S(=O)(=O)N[C@H](CN)C(=O)O)cc1	-1%	/	/	/	/	/
CC(C)CC(NC(=O)C1CCC(C)CC1)C(=O)Nc1ccc2c(c1)OCCO2 (centres undefined)	20%	-3%	122*	10%	44*	-7%
COc1cc2[nH]c(C)c(-c3ccccc3)c(=O)c2cc1Cl	/	3%	/	/	/	/
CCN(C(=O)COC(=O)CNC(=O)c1sc2ccccc2c1Cl)C1CCCCC1	/	10%	/	/	/	1%
O=C(NOC[C@H](O)CO)c1ccc(F)c(F)c1Nc1ccc(I)cc1F	/	-6%	/	/	/	/
CC(=O)Nc1ccc(SCCN2CC[C@@H](C(C)(C)C)CCC2=O)cc1	/	-9%	/	/	/	-2%
COc1ccc(NC2CCCN(C(=O)c3ccc4[nH]c(C)c(C)c4c3)C2)cc1OC (centres undefined)	0%	-7%	10	-10%	9	-3%
O=C(Nc1cccnc1)c1ccccc1O	-100%	-1%	58*	-5%	21*	-11%
Cc1nc2nc(SCC(=O)NCCc3ccc(Cl)cc3)nn2c(C)c1Cc1c(F)cccc1Cl	/	-1%	/	/	/	/
Nc1c(C(=O)N/N=C/c2ccc(OCc3ccccc3)cc2)cnn1-c1ccccc1	-6%	-1%	16	0%	9	0%
Cc1cc(NC(=O)c2ccc3nc(-c4ccccc4)c(-c4ccccc4)nc3c2)no1	-14%	-3%	-9	-3%	1	-6%
Oc1ccc(/C=N\Nc2cc(N3CCOCC3)nc(N3CCOCC3)n2)c(O)c1	7%	-12%	12	1%	1	9%
CCCc1ccc(OCc2ccc(C(=O)NN)o2)c(OC)c1	5%	-1%	41*	0%	22*	-4%
O=C(CSc1nnc(NC(=O)c2ccccc2)s1)NCC1CCCO1 (centres undefined)	6%	-4%	36*	-5%	30*	-6%
CC(=O)OC1OCCOC1NC(=S)Nc1cccc(C(F)(F)F)c1 (centres undefined)	/	-10%	66*	5%	19*	0%
Clc1c(CSc2nc3ccccc3o2)nc2ccccn12	-127%	1%	54	-3%	33*	-10%
CN(C)c1cccc(C(=O)N2CCCC(CCC(=O)NCc3ccccc3F)C2)c1 (centres undefined)	-5%	-5%	16	-2%	30*	-5%
COc1ccc(C(=O)N/N=C(\C)CC(=O)Nc2ccc3c(c2)OCO3)cc1	-6%	-5%	55*	-7%	37*	0%
Cc1ccc(-c2nc3ccc(Cl)cn3c2Nc2ccc3c(c2)OCCO3)s1	/	-3%	/	/	/	/
O=C(Nc1ccccc1C(F)(F)F)N1CCCC(O)C1 (centres undefined)	4%	2%	-10	3%	-3	1%
O=C(CCC1CCCN(C(=O)CCN2CCCCC2=O)C1)NCc1ccccc1F (centres undefined)	-2%	0%	-11	-14%	14*	1%
CC(=O)N1CCc2cc(S(=O)(=O)C(C)CC(=O)Nc3ccc(OC(F)(F)F)cc3)ccc21 (centres undefined)	16%	-4%	16	7%	29*	6%
